In the library only some 4.9% were active in any assay of this set; here they are far more common.
NALP1 yeast inh – NALP1 inflammasome inhibitors in reconstituted yeast, colorimetric, S. cerevisiae, triplicate retest | S. cerevisiae NALP1/ASC/caspase-1 growth, X-gal OD620, 72 h | inhibition, % at 10 µM | actives 0.61% (n = 280,000) | AID 2071, 2009; in the data active = inhibition mostly above about 24%, no sharp cut-off; inactive = mostly below about 32%
SKKanGAS inh – S. pyogenes SKKanGAS growth inhibitors in kanamycin, primary screen, streptokinase expression inhibitor project, SKKanGAS strain, BacTiter-Glo luminescence; 6 h; actives 1.3% (n = 300,000); AID 1662, 2009; inhibition, % at 7.5 µM;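 active = mean replicate score, as percent of positive control median, at least 50; inconclusive = mean below 50 but one replicate at or above 50; inactive = mean and every replicate below 50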;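 also: strain carries kanamycin resistance gene driven by streptokinase promoter and grows in 40 µg/ml kanamycin; loss of luminescence reflects streptokinase promoter inhibition or plain growth inhibition; 0% = median of DMSO wells and 100% = positive control at its reference dose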
tim23-1 inh – growth inhibitors of tim23-1 mutant yeast, primary screen, luminescence, uHTS | S. cerevisiae tim23-1 growth, BacTiter-Glo luminescence, 24 h | inhibition, % at 20 µM | actives 1.3% (n = 330,000);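 active = growth inhibition of the mutant yeast at or above 50%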;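 also: temperature-sensitive mutant grown at 25 °C; plate controls were DMSO-treated mutant yeast for no effect and medium wells lacking yeast for full effect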
NLRP3 yeast inh – NALP3 inflammasome inhibitors in reconstituted yeast, primary screen, luminescence, uHTS; Yeast reconstituted NLRP3/ASC/caspase-1, beta-gal luminescence, 24 h; inhibition, % at 10 µM; actives 0.39% (n = 330,000);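 active = inhibition of 50% or more; inactive = inhibition below 50%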;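 also: plate controls were induced DMSO wells for no effect and uninduced yeast grown without galactose for full effect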
tim10-1 inh – growth inhibitors of tim10-1 mutant yeast, primary screen, luminescence, uHTS; S. cerevisiae tim10-1 ts strain growth, BacTiter-Glo, 24 h; actives 2.2% (n = 330,000); inhibition, % at 20 µM; AID 463190, 2010;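 active = inhibition of at least 40%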;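 also: mutant grown at 25 °C; 0% = DMSO wells with yeast and 100% = wells holding no yeast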
TIM10 inh – growth inhibitors of isogenic TIM10 control yeast, primary screen, counter-screen for tim10-1 yeast inhibitor project, luminescence, uHTS | AID 463195, 2010 | inhibition, % at 10 µM | actives 1.4% (n = 330,000) | S. cerevisiae TIM10 strain growth, BacTiter-Glo luminescence, 24 h;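 active = inhibition of 40% or more at the single tested concentration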;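 also: wild-type TIM10 isogenic control strain grown at permissive 25 °C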
tim10-1 confirm – growth inhibitors of tim10-1 mutant yeast, confirmation, single concentration, luminescence, S. cerevisiae; S. cerevisiae tim10-1 ts strain growth, BacTiter-Glo, 24 h; actives 56% (n = 7,400); shares compounds with tim10-1 inh; inhibition, % at 20 µM; AID 463213, 2010;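 active = inhibition of yeast growth at or above a set limit in either of two repeat tests at 20 µM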;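 also: tim10-1 mutant grown at permissive 25 °C to find synthetic lethal compounds; 0% = DMSO yeast wells and 100% = medium wells without yeast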
Starred values were filed as active, the others as inactive; ? = inconclusive; / = not tested or not shown.

SMILES | NALP1 yeast inh | SKKanGAS inh | tim23-1 inh | NLRP3 yeast inh | tim10-1 inh | TIM10 inh | tim10-1 confirm
COc1ccc([C@H]2/C=C\CN(C(=O)[C@H](Cc3ccccc3)NC(=O)OCC3c4ccccc4-c4ccccc43)CC(=O)N2Cc2ccc(F)cc2)cc1 | / | 19 | 14 | -1 | 95* | 4 | 19
CC1(C)CC[C@]2(C(=O)O)CC[C@]3(C)C(=CC[C@@H]4[C@@]5(C)CC[C@H](O)C(C)(C)[C@@H]5CC[C@]43C)[C@@H]2C1 | / | / | -11 | 16 | 0 | -1 | /
Cc1ccc2oc(C(=O)NCc3ccc4c(c3)OCO4)c(C)c2c1 | 15 | -4 | 31 | 23 | 31 | 6 | /
CCc1ccc(-n2c(Cc3ccccc3)n[nH]c2=S)cc1 | -48 | -15 | 31 | 13 | 48* | 13 | 27
N/C(=N\OC(=O)CCC1CCCC1)c1ccncc1 | 12 | 7 | 3 | 10 | 11 | 13 | /
CC(=O)Nc1cc(C)nn1-c1nc(C)cc(C)n1 | -20 | 3 | 2 | -2 | 9 | -15 | /
Cc1ccc(C(=O)N(Cc2sccc2C)C2CCS(=O)(=O)C2)cc1 (stereo not given) | 7 | 2 | 19 | 17 | 22 | 11 | /
CC1(c2cccc(Br)c2)NC(=O)N(CC(=O)Nc2ccc3c(c2)OCO3)C1=O (stereo not given) | / | / | -12 | -3 | 5 | 7 | /
Cc1cc(/C(N)=N/OC(=O)c2ccc(Cl)cc2)no1 | 1 | 4 | 1 | 22 | -9 | -8 | /
COC(=O)c1ccc(N2CCN(c3ccccc3)CC2)c(N)c1 | -8 | 2 | -8 | 13 | 80* | -5 | 8
CC(=O)c1cccc(NC(=S)NC(=O)Cc2ccccc2)c1 | 3 | 5 | 29 | -2 | 46* | 27 | 23
COc1ccc(S(=O)(=O)Cc2ccc(C(=O)NCc3ccccc3OC)o2)cc1 | -6 | 0 | 4 | 7 | 14 | -7 | /
CC(=O)c1cccc(NC(=S)NCCC2=CCCCC2)c1 | -75 | 2 | 21 | 6 | 40 | 27 | 28
CCOC(=O)C1CCN(c2cc3c(cc2NC(=O)c2ccccc2F)n(C)c(=O)n3C)CC1 | 17 | 8 | 15 | -2 | 9 | -12 | /
O=C(OC1CCCCC1=O)c1cccc(S(=O)(=O)N2CCCCC2)c1 (stereo not given) | / | 11 | 47 | 16 | 43* | 23 | 22
Cc1ccc(S(=O)(=O)/N=C2/NC(=O)/C(=C\c3cc(Br)cc(Br)c3O)S2)cc1 | 11 | / | 36 | 11 | 42* | 38 | 37*
COc1ccc(CC(=O)Nc2nc(-c3ccccc3)c(C(C)=O)s2)cc1OC | 10 | -3 | 18 | 4 | 48* | 12 | 27
O=C(CSc1nc2ccccc2o1)c1cc2ccccc2oc1=O | 8 | / | 38 | 8 | 4 | 0 | /
Cc1c(O)cc2n(c1=O)-c1ccc(Cl)cc1C2(C)C | 8 | 5 | 24 | 1 | 22 | 26 | /
C=CCn1cccc(C(=O)Nc2ccc(SC)cc2)c1=O | 17 | 3 | 39 | 30 | 28 | 5 | /
Cc1cc(NC(=O)C(C)SCC(=O)Nc2nnc(CC(C)C)s2)no1 (stereo not given) | / | -3 | 9 | 11 | 14 | 5 | /
C/C(=N/Nc1ccc([N+](=O)[O-])cc1)c1ccc(C)cc1C | 46 | 0 | 10 | 15 | 42* | 14 | 27
CCN1CCN(C(=O)/C=C/c2cccc(Cl)c2)CC1 | 16 | -1 | -15 | 11 | -13 | -9 | /
Cc1cc(C)c(NC(=O)COc2cccnc2[N+](=O)[O-])c(C)c1 | / | / | 9 | 4 | 9 | 12 | /
Cc1ccc(S(=O)(=O)N2CCCCC2)cc1C(=O)OC1CCCCC1=O (stereo not given) | / | -4 | 28 | 2 | 41* | 14 | 28
SMILES | NALP1 yeast inh | SKKanGAS inh | tim23-1 inh | NLRP3 yeast inh | tim10-1 inh | TIM10 inh | tim10-1 confirm
COc1ccc(-c2csc(N3CCN(C(=O)c4ccccc4)CC3)n2)cc1 | 6 | 10 | 33 | -32 | 42* | 27 | 33*
Cc1ccc(SCC(=O)Nc2cc(S(=O)(=O)N3CCCCC3)ccc2C)cc1 | / | / | 26 | -3 | 24 | -1 | /
C/C(=N\NC(=S)NC(C)C)c1ccc(-n2ccnc2)cc1 | 4 | -4 | 34 | 18 | 43* | 22 | 20
O=C(CSc1ncccn1)NC(=O)Cc1ccccc1 | / | / | -4 | 20 | -13 | 7 | /
Cc1c(CNCCc2ccc(Cl)cc2)c(C(=O)O)c(C)n1-c1ccccc1 | 5 | 0 | 12 | 4 | 18 | -11 | /
Cc1cc(Cl)cc(Cl)c1OCC(=O)NCc1ccco1 | 24 | -1 | 49 | 22 | 50* | 35 | 40*
COc1ccc(C(CCNCc2ccccc2)c2ccc(F)cc2)cc1 (stereo not given) | 31 | -7 | 19 | 30 | 46* | 9 | 20
CCN(CC)C(=O)N1CCc2ccccc2C1CN1C(=O)c2ccccc2C1=O (stereo not given) | / | -4 | 42 | 1 | 48* | 28 | 22
CC(=O)Nc1ccc(C(=O)COC(=O)C2CC3CCCC(C2)C3=O)cc1 (stereo not given) | / | -1 | 8 | 13 | 15 | 9 | /
O=C(CCc1ccccc1)Nc1ncn[nH]1 | 4 | -5 | 13 | 13 | 3 | 0 | /
CC(=O)CSc1nnc(-c2ccc(S(=O)(=O)N3CCC(C)CC3)cc2)o1 | / | 3 | 29 | -2 | 42* | 29 | 24
COc1cnc(-c2ccccn2)nc1Sc1ccc(F)cc1 | 0 | 56* | 41 | 31 | 41* | 20 | 34*
COc1ccc(NC(=O)c2cccc(N3C(=O)C4C5C=CC(C5)C4C3=O)c2)cc1Cl (stereo not given) | 24 | 2 | 3 | 3 | -9 | 11 | /
O=C(NCc1ccc2c(c1)OCO2)NC12CC3CC(CC(C3)C1)C2 | 4 | 4 | 43 | 27 | 41* | 31 | 30*
CCNC(=S)NNC(=O)c1cc(-c2cc(C)ccc2C)nc2ccccc12 | -1 | 7 | 33 | 6 | 45* | 30 | 41*
O=C(NCCN1C(=O)S/C(=C/c2cccnc2)C1=O)c1cccs1 | / | / | 43 | 11 | 44* | 29 | 26
COc1cccc(-c2sc3cc(OC)c(OC)cc3c2-c2ccc(OCCN3CCCCC3)cc2)c1 | / | / | 43 | / | 14 | 20 | /
